Laboratory results taken from PubChem BioAssay AID430 (Sanford-Burnham Center for Chemical Genomics, 2006).
The campaign covered roughly 63,000 compounds. About 1,100 (1.7%) were called active. Cut-off read from the data, not from the text of the source: active = cytotoxicity above about 50%; inactive = the rest. Only a selection was taken, and actives are over-represented in it overall. Results with a measured potency or affinity are listed apart.

Assay: HPDE-C7 pancreatic duct cell viability loss – fluorescence, HTS (AID 430);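 note: cells exposed to compound for 48 hours before viability readout; 0% = vehicle and 100% = reference cytotoxic drug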
Conditions: HPDE-C7 pancreatic duct cells viability, at 10 µM, active compounds read high

| SMILES | cytotoxicity |
| --- | --- |
| CN(CCc1ccccn1)Cc1ccc(Cl)cc1 | -13.4% (inactive) |
| CCCC(=O)NC(c1ccco1)c1cc(Cl)c2cccnc2c1O (centres undefined) | 59.7% (active) |
| Cc1cccc(Cc2c(C)nc3nc(SCC(=O)NCc4ccco4)nn3c2C)c1 | 45.8% (inactive) |
| Cn1nc(C(=O)Nc2ccc(S(=O)(=O)N3CCCCC3)cc2)ccc1=O | -4.3% (inactive) |
| CCc1cc2c(N3CCCCC3)ncnc2s1 | -21.8% (inactive) |
| CC(C)(C)n1nc2c(c1NC(=O)c1ccc(Br)cc1)CS(=O)C2 (centres undefined) | 0.9% (inactive) |
| Cc1cc(NC(=O)c2cc(-c3cccnc3)nc3c(C)c(C)ccc23)no1 | 22.3% (inactive) |
| O=C(Nc1ncccc1Cl)c1cccc(F)c1 | 62.6% (active) |
| COc1cc(CO)cc(Br)c1OCC(=O)O | -22.6% (inactive) |
| C=CCn1c(SCC(=O)N2CCOCC2)nc2sc3c(c2c1=O)CCCC3 | -1.2% (inactive) |
| Cc1cc(C)n(-c2nnc3n2N=C(c2ccccc2)CS3)n1 | -0.3% (inactive) |
| CC1CCN(C(=O)c2ccc(COc3ccccc3Cl)o2)CC1 | -8.9% (inactive) |
| COc1ccc(S(=O)(=O)N2CC(C)N(S(=O)(=O)c3ccc(OC)cc3)CC2C)cc1 (centres undefined) | -4.1% (inactive) |
| CCOc1ccccc1NC(=O)CN(c1nccs1)S(=O)(=O)c1ccc(N)cc1 | -20.7% (inactive) |
| COc1cc2c(cc1OC)C1Cc3ccc(OC)c(OC)c3CN1CC2 (centres undefined) | -10.2% (inactive) |
| Cc1cc2n(n1)C(c1ccccc1Cl)Nc1ccccc1-2 (centres undefined) | 9.5% (inactive) |
| CCOc1ccccc1Nc1nnc(SCc2ccc(C(=O)OC)o2)s1 | 58% (active) |
| O=C(c1ccco1)N1CCN(C(=O)c2ccccc2OC(=O)C23CC4CC(CC(C4)C2)C3)CC1 | -9.7% (inactive) |
| CC(C)N1C(=O)CCC1C(=O)N1CCN(c2ccccn2)CC1 (centres undefined) | 9.8% (inactive) |
| CN(Cc1cnn(C)c1)C(=O)c1cc2ccccc2oc1=O | -0.7% (inactive) |
| COc1ccc(-n2ncc3c(N4CCN(c5cc(C)ccc5C)CC4)ncnc32)cc1 | 1.5% (inactive) |
| CCOc1ccccc1NC(=O)CN(c1ccc(OC)cc1)S(=O)(=O)c1c(C)noc1C | 66.8% (active) |
| Cc1cccc(-n2nnc(C(=O)Nc3ccc(F)cc3)c2N)c1 | 15.2% (inactive) |
| CCN(C)c1ccc(/C=N\n2nnnc2N)cc1 | 51.3% (active) |
| O=C1C(SC(F)(F)C(F)F)=C(C(F)(F)F)OC2C3C=CC(C3)C12 (centres undefined) | 3.6% (inactive) |

| SMILES | cytotoxicity |
| --- | --- |
| CCOc1ccccc1OCC(=O)O | 4.2% (inactive) |
| COc1cccc(C2(O)CCN(C(=O)C3CCC3)CC2)c1 | -6.9% (inactive) |
| COc1cc(NCCCC(C)N)c2ncccc2c1 (centres undefined) | -12.1% (inactive) |
| CCCOC(=O)C1C2C=CC3(CN(c4ccc(Cl)c(F)c4)C(=O)C13)O2 (centres undefined) | -15.1% (inactive) |
| O=c1c2ccccc2[nH]c(=S)n1CCN1CCN(Cc2ccccc2)CC1 | -3.8% (inactive) |
| Cc1cc(C)c(C#N)c(SCS(=O)Cc2ccc(Cl)cc2)n1 (centres undefined) | 50.3% (active) |
| c1ccc(-c2nnc3sc(-c4csc5c4CCCC5)nn23)cc1 | 75% (active) |
| CCN(CC)CCCNC(=O)C1CCN(C(=O)c2cc3sccc3n2Cc2ccc(F)cc2)CC1 | 20.7% (inactive) |
| CCOc1ccc(N=C(NC#N)SC)cc1 | -2.8% (inactive) |
| N=c1n(CC(=O)O)c2ccccc2n1Cc1ccccc1Cl | -13.9% (inactive) |
| CCOC(=O)c1c(NC(=O)c2cccs2)sc(C)c1CC | -2.4% (inactive) |
| CCc1nnc(NC(=O)c2cccc(C(=O)Nc3nnc(CC)s3)n2)s1 | 52.5% (active) |
| COc1ccccc1S(=O)(=O)Cc1ccc(C(=O)N2CCN(c3ccccc3)CC2)o1 | -24.2% (inactive) |
| CC(C)(C)C1CCc2nc(NC(=O)Cc3cn4ccsc4n3)sc2C1 (centres undefined) | 57.3% (active) |
| O=C(O)CCCC(=O)Nc1nc(-c2ccccc2)cs1 | 6.9% (inactive) |
| O=C(c1cnn2c1NC(c1ccco1)CC2C(F)(F)F)N1CCN(c2cccc(Cl)c2)CC1 (centres undefined) | 50.2% (active) |
| Cc1nc(N2CCC(C(N)=O)CC2)c2nnn(Cc3ccccc3)c2n1 | 4.3% (inactive) |
| O=S(=O)(/C=C/c1ccccc1)n1cnc2ccccc21 | 22.4% (inactive) |
| CCC(C)NC(=O)NC1C(NC(=O)NC(C)CC)N(C)C(=O)N1C (centres undefined) | -7.6% (inactive) |
| Cc1cccnc1Nc1nc(-c2ccc(O)cc2O)cs1 | 67.2% (active) |
| O=C(O)c1cc(-c2ccccc2)nc2ccccc12 | -1.2% (inactive) |
| Cc1ccc(N2CCN(c3ccc(C)cc3)C2c2ccncc2)cc1 | -18.2% (inactive) |
| CCCCN(C(=O)NC(=O)Nc1c(C)cc(C)cc1C)S(C)(=O)=O | 4.6% (inactive) |
| CCCCNS(=O)(=O)c1ccc2nc(SCC(=O)c3ccc(C#N)cc3)[nH]c2c1 | 5.7% (inactive) |
